# Reference: the supplement of paper PMC8728848
# Only a selection was taken, and the strongest signals are over-represented in it overall.
# Columns and labels:
# Test in all cases: glycan array binding signal (z-score within array); higher = stronger binding
# Details in all cases: glycan notation: IUPAC condensed, linker removed
# [1] = target: Fuc(a1-2)Gal(b1-3)[Fuc(a1-4)]GlcNAc(b1-2)Man(a1-3)[Fuc(a1-2)Gal(b1-3)[Fuc(a1-4)]GlcNAc(b1-2)Man(a1-6)]Man(b1-4)GlcNAc(b1-4)GlcNAc
# Procedure, shortened: (§1)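 From the Consortium for Functional Glycomics database, 3228 arrays were curated, keeping only those whose protein sequence was available. Binding is given as a within-array Z-score averaged across arrays sharing a protein sequence and across linkers. Negative Z-scores can be read as non-binding.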
# [2] = target: Fuc(a1-2)Gal(b1-3)[Fuc(a1-4)]GlcNAc(b1-3)[Gal(b1-4)GlcNAc(b1-6)]Gal(b1-4)Glc
# Procedure, shortened: as §1
# [3] = target: Fuc(a1-2)Gal(b1-4)GlcNAc(b1-3)Gal(b1-4)GlcNAc(b1-3)Gal(b1-4)GlcNAc
# Procedure, shortened: as §1
# [4] = target: Fuc(a1-2)[Gal(a1-3)]Gal(b1-4)GlcNAc(b1-2)Man(a1-3)[Fuc(a1-2)[Gal(a1-3)]Gal(b1-4)GlcNAc(b1-2)Man(a1-6)]Man(b1-4)GlcNAc(b1-4)[Fuc(a1-6)]GlcNAc
# Procedure, shortened: as §1
# [5] = target: Fuc(a1-2)[Gal(a1-3)]Gal(b1-4)[Fuc(a1-3)]GlcNAc
# Procedure, shortened: as §1
# [6] = target: Fuc(a1-3)[Gal(b1-4)]Glc6S
# Procedure, shortened: as §1
# [7] = target: Fuc(a1-3)[Gal(b1-4)]GlcNAc(b1-4)Gal(b1-4)[Fuc(a1-3)]GlcNAc(b1-4)Gal(b1-4)[Fuc(a1-3)]GlcNAc
# Procedure, shortened: as §1
# Fuc(a1-4)GlcNAc = target: Fuc(a1-4)GlcNAc
# Procedure, shortened: as §1
# [8] = target: Gal(a1-4)Gal(b1-3)GlcNAc(b1-2)Man(a1-3)[Gal(a1-4)Gal(b1-3)GlcNAc(b1-2)Man(a1-6)]Man(b1-4)GlcNAc(b1-4)GlcNAc
# Procedure, shortened: as §1
# Gal(a1-4)Gal(b1-4)Glc = target: Gal(a1-4)Gal(b1-4)Glc
# Procedure, shortened: as §1
# Gal(b1-3)Gal(b1-4)GlcNAc = target: Gal(b1-3)Gal(b1-4)GlcNAc
# Procedure, shortened: as §1
# [9] = target: Gal(b1-4)GlcNAc(b1-2)[Gal(b1-4)GlcNAc(b1-6)]Man(a1-6)[Gal(b1-4)GlcNAc(b1-2)Man(a1-3)]Man(b1-4)GlcNAc(b1-4)GlcNAc
# Procedure, shortened: as §1
# [10] = target: Gal(b1-4)GlcNAc(b1-3)[Gal(b1-4)GlcNAc(b1-6)]Gal(b1-4)GlcNAc
# Procedure, shortened: as §1
# [11] = target: Gal(b1-4)GlcNAc(b1-3)[Gal(b1-4)GlcNAc(b1-6)]GalNAc
# Procedure, shortened: as §1
# Gal6S(b1-4)Glc6S = target: Gal6S(b1-4)Glc6S
# Procedure, shortened: as §1
# [12] = target: GalNAc(a1-3)Fuc(a1-2)Gal(b1-4)GlcNAc(b1-3)[GalNAc(a1-3)Fuc(a1-2)Gal(b1-4)GlcNAc(b1-6)]GalNAc
# Procedure, shortened: as §1
# [13] = target: GalNAc(b1-3)Gal(a1-6)Gal(b1-4)Glc
# Procedure, shortened: as §1
# GalNAc(b1-3)GalNAc = target: GalNAc(b1-3)GalNAc
# Procedure, shortened: as §1
# [14] = target: Glc(a1-6)Glc(a1-6)Glc(a1-6)Glc
# Procedure, shortened: as §1
# GlcA(b1-3)Gal = target: GlcA(b1-3)Gal
# Procedure, shortened: as §1
# [15] = target: GlcNAc(b1-3)Gal(b1-3)GalNAc
# Procedure, shortened: as §1
# GlcNAc(b1-3)GalNAc = target: GlcNAc(b1-3)GalNAc
# Procedure, shortened: as §1
# [16] = target: GlcNAc(b1-3)[GlcNAc(b1-6)]GalNAc
# Procedure, shortened: as §1
# GlcNAc(b1-4)GlcNAc = target: GlcNAc(b1-4)GlcNAc
# Procedure, shortened: as §1
# GlcNAc3Prop(b1-4)GlcNAc = target: GlcNAc3Prop(b1-4)GlcNAc
# Procedure, shortened: as §1
# [17] = target: Man(a1-2)Man(a1-3)[Man(a1-2)Man(a1-6)]Man(a1-6)[Man(a1-2)Man(a1-2)Man(a1-3)]Man(b1-4)GlcNAc(b1-4)GlcNAc
# Procedure, shortened: as §1
# [18] = target: Neu5Ac(a2-3)Gal(b1-3)GalNAc(b1-4)[Neu5Ac(a2-3)]Gal(b1-4)Glc
# Procedure, shortened: as §1
# [19] = target: Neu5Ac(a2-3)Gal(b1-3)GlcNAc
# Procedure, shortened: as §1
# [20] = target: Neu5Ac(a2-3)Gal(b1-3)GlcNAc6S
# Procedure, shortened: as §1
# [21] = target: Neu5Ac(a2-3)Gal(b1-3)[Neu5Ac(a2-6)]GalNAc
# Procedure, shortened: as §1
# [22] = target: Neu5Ac(a2-3)Gal(b1-4)GlcNAc(b1-6)[Gal(b1-3)]GalNAc
# Procedure, shortened: as §1
# [23] = target: Neu5Ac(a2-3)Gal(b1-4)[Fuc(a1-3)]GlcNAc(b1-3)GalNAc
# Procedure, shortened: as §1
# [24] = target: Neu5Ac(a2-3)Gal(b1-4)[Fuc(a1-3)]GlcNAc(b1-6)[Gal(b1-3)]GalNAc
# Procedure, shortened: as §1
# [25] = target: Neu5Ac(a2-6)Gal(b1-4)GlcNAc(b1-2)Man(a1-6)[GlcNAc(b1-2)Man(a1-3)]Man(b1-4)GlcNAc(b1-4)GlcNAc
# Procedure, shortened: as §1
# [26] = target: Neu5Ac(a2-6)GlcNAc(b1-4)GlcNAc(b1-4)GlcNAc
# Procedure, shortened: as §1
# [27] = target: Neu5Ac(a2-8)Neu5Ac(a2-3)Gal(b1-4)Glc
# Procedure, shortened: as §1
# [28] = target: Neu5Ac(a2-8)Neu5Ac(a2-3)[Gal(b1-3)GalNAc(b1-4)]Gal(b1-4)Glc
# Procedure, shortened: as §1
binder,measurement,setting,value
"SefD (Salmonella enterica), Q9L6K6 (protein) GAYIIRGQNNSAHKLRIRIGGEDWQPDNSGIGMVSHSDFTNEFNIYYFGNGDIPVDTYLISIYATEIEL",glycan array binding signal (z-score),[1],-0.362
same,glycan array binding signal (z-score),[2],5.83
same,glycan array binding signal (z-score),[3],-0.043
same,glycan array binding signal (z-score),[4],-0.413
same,glycan array binding signal (z-score),[5],-0.401
same,glycan array binding signal (z-score),[6],-0.328
same,glycan array binding signal (z-score),[7],-0.46
same,glycan array binding signal (z-score),Fuc(a1-4)GlcNAc,2.37
same,glycan array binding signal (z-score),[8],-0.091
same,glycan array binding signal (z-score),Gal(a1-4)Gal(b1-4)Glc,-0.442
same,glycan array binding signal (z-score),Gal(b1-3)Gal(b1-4)GlcNAc,2.24
same,glycan array binding signal (z-score),[9],0.127
same,glycan array binding signal (z-score),[10],-0.614
same,glycan array binding signal (z-score),[11],-0.441
same,glycan array binding signal (z-score),Gal6S(b1-4)Glc6S,-0.435
same,glycan array binding signal (z-score),[12],5.38
same,glycan array binding signal (z-score),[13],-0.631
same,glycan array binding signal (z-score),GalNAc(b1-3)GalNAc,-0.05
same,glycan array binding signal (z-score),[14],-0.319
same,glycan array binding signal (z-score),GlcA(b1-3)Gal,-0.456
same,glycan array binding signal (z-score),[15],-0.29
same,glycan array binding signal (z-score),GlcNAc(b1-3)GalNAc,-0.427
same,glycan array binding signal (z-score),[16],-0.43
same,glycan array binding signal (z-score),GlcNAc(b1-4)GlcNAc,0.15
same,glycan array binding signal (z-score),GlcNAc3Prop(b1-4)GlcNAc,6.32
same,glycan array binding signal (z-score),[17],-0.324
same,glycan array binding signal (z-score),[18],-0.395
same,glycan array binding signal (z-score),[19],-0.336
same,glycan array binding signal (z-score),[20],-0.237
same,glycan array binding signal (z-score),[21],2.7
same,glycan array binding signal (z-score),[22],3.13
same,glycan array binding signal (z-score),[23],11.3
same,glycan array binding signal (z-score),[24],-0.092
same,glycan array binding signal (z-score),[25],-0.228
same,glycan array binding signal (z-score),[26],-0.293
same,glycan array binding signal (z-score),[27],0.431
same,glycan array binding signal (z-score),[28],0.969
